From PubChem BioAssay (NCATS)
Records with an inconclusive call do not appear. Calls of active or inactive are those of the source. Calls follow the shape of the dose curve; as a rule, active = well fitted inhibition curve with a large enough effect; inconclusive = small, poorly fitted or top-dose-only effect; inactive = flat fitted curve, though single readings scatter.

Experiments:
Assay in all cases: qHTS profiling for inhibitors of Plasmodium falciparum proliferation (AID 504749); also: nearly all actives have a fitted effect of over 60% in size
Conditions in all cases: P. falciparum in erythrocytes, SYBR Green DNA, 72 h; series mostly up to 28.7 µM
[1] = tested on: AS120
Summary of the method: (§1)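 SYBR Green fluorescence (ex 485 nm, em 535 nm) reports parasite DNA after 72 h compound exposure of infected red cells at 0.3% parasitemia, 2.5% hematocrit; signal normalized to 0.29 uM artemisinin and vehicle wells.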

[2] = tested on: ATS189
Summary of the method: as §1

[3] = tested on: ATS95
Summary of the method: as §1

[4] = tested on: CP191
Summary of the method: as §1

[5] = tested on: CP237
Summary of the method: as §1

[6] = tested on: CP247
Summary of the method: as §1

[7] = tested on: CP265
Summary of the method: as §1

[8] = tested on: CP266
Summary of the method: as §1

[9] = tested on: CP268
Summary of the method: as §1

[10] = tested on: CP269
Summary of the method: as §1

[11] = tested on: CP305
Summary of the method: as §1

[12] = tested on: CP325
Summary of the method: as §1

[13] = tested on: DIV30
Summary of the method: as §1

[14] = tested on: ECU
Summary of the method: as §1

[15] = tested on: HB3
Summary of the method: as §1

[16] = tested on: P94_40
Summary of the method: as §1

[17] = tested on: PAD
Summary of the method: as §1

[18] = tested on: PC26
Summary of the method: as §1

[19] = tested on: PC49
Summary of the method: as §1

[20] = tested on: TAB113
Summary of the method: as §1

Measured: Potency

N[C@@H](Cc1ccccc1)C(=O)O
inactive: all assays above

C[C@]12CC[C@H]3c4ccc(O)cc4CC[C@@H]3[C@H]1CC[C@@H]2OP(=O)(O)O
inactive: all assays above
